# The full ranking holds about 81,000 sequences; the median of “one-hybrid fitness for binding parS DNA” is about -0.17, and the highest 2% start at about 0.51. Many of the other results were omitted from the sample, so the highest values are more common in it than they were.
# B1: Caulobacter ParB omega fusion; a variant is named by its letters at X, in order, B8GW30 (parent)
# chain: MESVVVGEPGMSEGRRGLGRGLSALLGEVDAAPAQAPGEQLGGSREAPIEILQRNPDQPRRTFREEDLEDLSNSIREKGVLQPILVRPSPDTAGEYQIVAGERAWRAAQRAGLKTVPIMVRELDDLAVLEIGIIENVQRADLNVLEEALSYKVLMEKFERTQENIAQTIGKSXSHVANXMRLLXLPDEVQSYLVSGELTAXHARAIAAAADPVALAKQIIEGGLSVRETEALARKAPNLSAGKSKGGRPPRVKDTDTQALESDLSSVLGLDVSIDHRGSTGTLTITYATLEQLDDLCNRLTRGI
# Variants of: B1
# Assay: one-hybrid fitness for binding parS DNA (scaled: cognate 1, non-cognate 0); higher = stronger binding
# Conditions: with parS DNA site
# In short: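 Selection: bacterial one-hybrid in E. coli USO, HIS3 reporter with the site 19 bp from the promoter, 48 hours at 37°C on M9-minus-histidine plus 0.1 mM IPTG and 5 mM 3-AT. Libraries were Caulobacter ParB with four randomised specificity codons, sequenced on Illumina before and after selection. Fitness is the rescaled log change in variant-to-wild-type read ratio, anchored to the cognate and non-cognate sites.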
row,Variant,one-hybrid fitness for binding parS DNA
1,RLIC,0.938
2,RLPR,≤ 0.2
3,RLPC,0.681
4,RLIQ,≤ 0.2
5,RLIF,≤ 0.2
6,RLPF,≤ 0.2
7,SDVC,≤ 0.2
8,QSHD,≤ 0.2
9,RMNA,0.606
10,RMDA,0.572
11,SISG,≤ 0.2
12,RVSN,0.426
13,RVQS,0.989
14,RVGS,0.954
15,RVGP,≤ 0.2
16,RVSP,≤ 0.2
17,RVGH,≤ 0.2
18,RVHH,0.235
19,RVHN,0.425
20,RVHS,0.972
21,RVQD,≤ 0.2
22,RVQH,0.223
23,RVSS,0.975
24,IMHT,≤ 0.2
25,WTRR,≤ 0.2
26,ISNF,≤ 0.2

row,Variant,one-hybrid fitness for binding parS DNA
1,FYDL,≤ 0.2
2,IAGR,≤ 0.2
3,TAIN,≤ 0.2
4,RVRD,≤ 0.2
5,RVCH,≤ 0.2
6,RVYS,1.04
7,RVYD,0.216
8,RVYH,0.263
9,RVCD,≤ 0.2
10,RVWD,0.212
11,RVWS,1.05
12,RVWN,0.478
13,RVCS,1.03
14,RVRS,0.895
15,RVRN,0.409
16,MMSR,≤ 0.2
17,MHFY,≤ 0.2
18,QASI,≤ 0.2
19,TREC,≤ 0.2
20,PYKT,≤ 0.2
21,HPDN,≤ 0.2
22,KRKQ,≤ 0.2
23,KLMV,≤ 0.2
24,RVLH,0.229
25,RVLS,1.03
26,RVLP,≤ 0.2

row,Variant,one-hybrid fitness for binding parS DNA
1,TMII,≤ 0.2
2,RSVM,0.265
3,RSVK,≤ 0.2
4,RCVG,0.991
5,RDVG,≤ 0.2
6,RSVG,0.89
7,RPVG,≤ 0.2
8,MFMG,≤ 0.2
9,RFCF,≤ 0.2
10,TLGM,≤ 0.2
11,RCGC,0.97
12,RSGC,0.956
13,RDGC,≤ 0.2
14,RSGP,≤ 0.2
15,RSGH,0.208
16,RKGF,≤ 0.2
17,RPGC,≤ 0.2
18,RKGR,≤ 0.2
19,RMGC,0.952
20,RKGC,0.827
21,RMGM,0.315
22,RMGL,≤ 0.2
23,QVMA,≤ 0.2
24,QTTD,≤ 0.2
25,LGCG,≤ 0.2
